High-throughput results deposited in PubChem by several laboratories.
Cardio protect – modulators protecting cardiomyocytes from myocardial damage. H9c2 cardiomyocytes, H2O2 injury protection, ATPLite, 2 h. protection from H2O2 cell death, % at 20 µM. actives 0.63% (n = 360,000). AID 588492;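 active = compounds giving at least 50% protection of heart cells from peroxide-induced death in the single-dose screen, raw or plate-pattern-corrected value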;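 note: 0% = DMSO wells with peroxide and 100% = DMSO wells without peroxide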
UBC9 SUMO inh – inhibitors of human SUMOylation (UBC9). HTRF SUMOylation assay, SAE1/SAE2 + UBC9, in vitro. inhibition, % at 35 µM. actives 0.36% (n = 290,000). AID 2006; in the data active = inhibition above about 50%, passing the limit was not always enough; inconclusive = no clear call, values can overlap the other calls
Target sequence (P63279 whole entry, looked up): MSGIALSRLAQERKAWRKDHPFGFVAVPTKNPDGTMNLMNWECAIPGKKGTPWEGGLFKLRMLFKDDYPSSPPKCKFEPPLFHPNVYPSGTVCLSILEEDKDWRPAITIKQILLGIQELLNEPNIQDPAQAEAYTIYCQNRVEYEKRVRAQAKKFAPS
ALR H2O2 inh – human ALR oxidase inhibition via reduced H2O2. actives 3.8% (n = 290,000). purified ALR, DTT oxidation, H2O2 HRP-luminol luminescence. inhibition, % (test concentration not listed). P55789;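 active = mean replicate inhibition above about 79%, with every replicate also reaching it, limit read from the data; inconclusive = only one of the two criteria met; inactive = mean below limit and not every replicate reaching it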
Target sequence (P55789 whole entry, looked up): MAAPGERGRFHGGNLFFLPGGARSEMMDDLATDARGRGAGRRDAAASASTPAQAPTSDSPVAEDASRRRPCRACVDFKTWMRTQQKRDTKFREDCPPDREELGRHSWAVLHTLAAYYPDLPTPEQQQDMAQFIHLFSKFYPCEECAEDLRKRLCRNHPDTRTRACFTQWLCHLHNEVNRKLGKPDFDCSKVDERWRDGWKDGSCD
NTR1 agonist – agonists of human neurotensin receptor NTR1. NTR1-U2OS beta-arrestin-GFP spot imaging, agonist mode. actives 0.17% (n = 330,000). P30989. activation, % at 20 µM;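 active = activation at or above 40% of the spot to cytoplasm intensity ratio, with at least 20 cells analyzed; inconclusive = wells under 20 cells, flagged as cytotoxic or low count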;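 note: 0% = DMSO without peptide and 100% = 100 nM NTR1 peptide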
* marks the source's active call; other numbers are inactive results. The list is not random: actives were taken first. Their share in the collection is about 3.9%.

For Cc1ccccc1Nc1c(-c2ccncc2)nc2ccc(Br)cn12 the results were Cardio protect 7, UBC9 SUMO inh -3, ALR H2O2 inh 98* and NTR1 agonist 3.
`CC(=O)OCCCNc1cc(SCc2ccco2)c2nonc2c1[N+](=O)[O-]` gave Cardio protect 19, UBC9 SUMO inh 93, ALR H2O2 inh 90* and NTR1 agonist 1.
Screening CCOC(=O)Cc1csc2nc(-c3ccccc3)nn12 returned Cardio protect -1, UBC9 SUMO inh 0, ALR H2O2 inh 3 and NTR1 agonist 0.
For CC1CCN(Cc2c(C(=O)N/N=C/c3cc(Br)ccc3O)nnn2-c2nonc2N)CC1 the results were Cardio protect 64*, UBC9 SUMO inh 76* and NTR1 agonist 1.
CC#CCCCC(=O)Nc1cccc(C(=O)O)c1 was read as Cardio protect -4, UBC9 SUMO inh 5, ALR H2O2 inh 90* and NTR1 agonist -1.
For O=C(Nc1ccccc1)N(CCCN1CCOCC1)Cc1cc2cc3c(cc2[nH]c1=O)OCCO3 the results were Cardio protect 11, UBC9 SUMO inh -2, ALR H2O2 inh -6 and NTR1 agonist 0.
For COc1ccc(N)cc1NC(=O)CN1CCCC1 the results were Cardio protect -1, UBC9 SUMO inh -7, ALR H2O2 inh 97* and NTR1 agonist 0.
`COc1cc(/C=N/N(C)c2ccccc2)ccc1O` gave Cardio protect -6, UBC9 SUMO inh 0, ALR H2O2 inh 99* and NTR1 agonist 0.
COc1ccc(NC2CCCN(C(=O)c3csc(C(C)C)n3)C2)cc1 (configuration not stated) was read as Cardio protect 0, UBC9 SUMO inh 6, ALR H2O2 inh 99* and NTR1 agonist -1.
`COC(=O)c1ccc(NC2CC(=O)N(c3ccccc3C)C2=O)cc1` (configuration not stated) gave Cardio protect 10, UBC9 SUMO inh -16, ALR H2O2 inh -2 and NTR1 agonist -2.
Screening CC(=O)Oc1cc2oc(=O)cc(C)c2cc1Cl returned Cardio protect 8, UBC9 SUMO inh 16, ALR H2O2 inh 97* and NTR1 agonist 1.
For COc1cc(/C=C2\SC(=S)N(NC(=O)c3cccc(O)c3)C2=O)ccc1O the results were Cardio protect 7, UBC9 SUMO inh 4, ALR H2O2 inh 95* and NTR1 agonist 0.
For Cc1cccc(S(=O)(=O)Nc2nc3ccccc3nc2Nc2cccc(C(=O)O)c2)c1 the results were Cardio protect -4, UBC9 SUMO inh -5, ALR H2O2 inh 98* and NTR1 agonist 1.
For CCn1c(SCC(=O)Nc2ccc(N3CCOCC3)cc2)nnc1-c1ccco1 the results were Cardio protect -1, ALR H2O2 inh 98* and NTR1 agonist -1.
For CCN(CC)c1ccc(NC(=O)CSc2ccsc2[N+](=O)[O-])c(C)c1 the results were Cardio protect -12, UBC9 SUMO inh 14, ALR H2O2 inh 93* and NTR1 agonist 1.
Screening CCOc1ccc(C(Nc2ccc(C)cc2)P2(=O)OCCC(C)O2)cc1 (configuration not stated) returned Cardio protect 1, UBC9 SUMO inh 2, ALR H2O2 inh 98* and NTR1 agonist -1.
Screening O=[N+]([O-])c1ccc(NN=Cc2ccc(O)cc2O)nc1 returned Cardio protect 44.
For CCN(CCCNC(=O)c1[nH]c(C)c(C(C)=O)c1C)c1ccccc1 the results were Cardio protect 5, UBC9 SUMO inh 7, ALR H2O2 inh 89* and NTR1 agonist 0.
For Fc1ccc(-c2ccnc3nc(-n4cccc4)nn23)cc1 the results were Cardio protect -5, UBC9 SUMO inh 38, ALR H2O2 inh 0 and NTR1 agonist 1.
COC(=O)c1[nH]c2ccc(C)cc2c1NS(=O)(=O)c1ccc(F)cc1 was read as Cardio protect -14, UBC9 SUMO inh -1, ALR H2O2 inh 79* and NTR1 agonist 0.
O=C(NCc1ccccc1)/C(=C/c1ccco1)NC(=O)c1ccco1 was read as Cardio protect 2, UBC9 SUMO inh 0, ALR H2O2 inh 93* and NTR1 agonist 1.
`O=C(NC1CCCCC1)N1CCCC(c2nc3ccccc3[nH]2)C1` (configuration not stated) gave Cardio protect 1, UBC9 SUMO inh 2, ALR H2O2 inh 3 and NTR1 agonist 2.
For Cc1ccc2c(c1)c1c(n2C)C(C(N)=O)CCC1 (configuration not stated) the results were Cardio protect -4, UBC9 SUMO inh 5, ALR H2O2 inh 3 and NTR1 agonist -2.
`COc1ccc(-c2nc(CS(=O)CC(=O)NCc3ccc(Cl)cc3)c(C)o2)cc1OC` (configuration not stated) gave Cardio protect 5, UBC9 SUMO inh 11, ALR H2O2 inh 99* and NTR1 agonist 1.
COCc1ccc(C(=O)N(C)C2CCCN(Cc3ccccc3F)C2)o1 (configuration not stated) was read as Cardio protect 5, UBC9 SUMO inh 19, ALR H2O2 inh -1 and NTR1 agonist 0.
Screening CCOC(=O)C1=C(C)NC(C)=C(C(=O)OCC)C1C(=O)OCC(=O)NC returned Cardio protect -4, UBC9 SUMO inh 15 and NTR1 agonist -2.
`Oc1ccccc1CNc1cnc2ccccc2c1` gave Cardio protect -18, UBC9 SUMO inh 4, ALR H2O2 inh 86* and NTR1 agonist 2.
`N#CC1(NC(=O)CSc2ccccn2)CCCCC1` gave Cardio protect 3, ALR H2O2 inh -11 and NTR1 agonist 0.
For CC(=O)Nc1cccc(-c2cn3ccc(C)cc3n2)c1 the results were Cardio protect -16, UBC9 SUMO inh 8, ALR H2O2 inh inconclusive and NTR1 agonist 2.
`CC(C)(C)n1nnnc1C(c1ccccn1)N(Cc1ccccc1)Cc1ccc(Cl)cc1` (configuration not stated) gave Cardio protect -22, UBC9 SUMO inh -8, ALR H2O2 inh -2 and NTR1 agonist 1.
For CN(C)/C=C/C(=O)c1nnn(C2CCCCC2)c1NC1CCCCC1 the results were Cardio protect -6, UBC9 SUMO inh 26, ALR H2O2 inh -16 and NTR1 agonist 0.
`Cc1ccc(NC(=O)c2nc[nH]c2C(=O)NCCCCNC(=O)c2[nH]cnc2C(=O)Nc2ccc(C)cc2)cc1` gave Cardio protect 33, ALR H2O2 inh -7 and NTR1 agonist 20.
CN(C)c1ccc(C=C2SC(=S)NC2=O)cc1 was read as Cardio protect -10.
For CCCCN1CC(COCc2ccccc2)Oc2cccc(Oc3ccc(OC)cc3)c2S1(=O)=O (configuration not stated) the results were Cardio protect -15.
`COc1ccc(-c2nnn(Cc3ccccc3F)n2)cc1` gave Cardio protect -8, UBC9 SUMO inh -8, ALR H2O2 inh 4 and NTR1 agonist 0.
`Cn1c(SCC(=O)c2ccc(O)c(O)c2)nnc1-c1cccs1` gave Cardio protect 1, UBC9 SUMO inh 16, ALR H2O2 inh 99* and NTR1 agonist -2.
